Measured values as given in publication PMC7862700, “An all-to-all approach to the identification of sequence-specific readers for epigenetic DNA modifications on cytosine”.

How the values were obtained:
Experiment in all cases: DAPPL (digital affinity profiling via proximity ligation, sequencing); 10 mM Tris-HCl pH 7.5, 50 mM NaCl, 1 mM DTT, 4% glycerol, room temperature, 30 min; GST-TFs on glutathione beads, 16-mer random dsDNA library, 0.1% formaldehyde crosslink after washing; high values mean tight binding
Conditions in all cases: protein: recombinant; tags: N-terminal GST; dsDNA, one strand shown
[1] = target: T1, ELK1 (Homo sapiens, UniProt P19419 1-428)
T1 sequence: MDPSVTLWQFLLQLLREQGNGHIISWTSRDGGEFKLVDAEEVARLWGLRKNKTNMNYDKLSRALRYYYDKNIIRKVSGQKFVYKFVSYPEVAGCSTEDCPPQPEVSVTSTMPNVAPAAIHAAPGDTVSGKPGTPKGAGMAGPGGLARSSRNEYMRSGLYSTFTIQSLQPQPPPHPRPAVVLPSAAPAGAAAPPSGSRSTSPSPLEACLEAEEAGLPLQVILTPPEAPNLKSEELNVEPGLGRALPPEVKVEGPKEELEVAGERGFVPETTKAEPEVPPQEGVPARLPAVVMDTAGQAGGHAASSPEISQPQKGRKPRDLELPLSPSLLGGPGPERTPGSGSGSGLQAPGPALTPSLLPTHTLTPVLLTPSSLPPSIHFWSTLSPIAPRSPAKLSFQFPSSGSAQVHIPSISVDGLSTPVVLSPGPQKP
In short: (§1)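 Binding signal is each hexamer's read frequency for a factor divided by its frequency in the tag-only sample. The factors were GST-fused human transcription factors from yeast, captured on glutathione beads, DNA-barcoded and pooled with that sample. Pools were incubated with 200 nmole of a random double-stranded 16-mer DNA library in Tris/NaCl/DTT/glycerol buffer at room temperature for 30 min, then washed, crosslinked with 0.1% formaldehyde, proximity-ligated with BsaI/T4 ligase (1 h, 37 °C), PCR-amplified and sequenced on an Illumina NextSeq500.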

[2] = target: T2, GABPA (Homo sapiens, UniProt Q06546 1-454)
T2 sequence: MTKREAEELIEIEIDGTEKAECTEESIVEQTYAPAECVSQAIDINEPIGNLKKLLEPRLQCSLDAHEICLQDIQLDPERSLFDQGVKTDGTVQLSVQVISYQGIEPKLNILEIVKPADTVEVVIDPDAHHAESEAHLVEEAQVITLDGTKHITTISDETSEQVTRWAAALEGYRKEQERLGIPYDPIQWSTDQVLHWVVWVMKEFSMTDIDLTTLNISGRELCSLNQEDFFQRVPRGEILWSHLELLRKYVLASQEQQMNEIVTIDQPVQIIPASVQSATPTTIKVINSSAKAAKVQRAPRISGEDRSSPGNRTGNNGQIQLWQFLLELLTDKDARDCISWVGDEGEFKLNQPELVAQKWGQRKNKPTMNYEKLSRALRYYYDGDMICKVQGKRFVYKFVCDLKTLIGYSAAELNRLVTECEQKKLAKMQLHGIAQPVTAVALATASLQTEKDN
In short: as §1

[3] = target: T3, ERG (Homo sapiens, UniProt P11308 1-479)
T3 sequence: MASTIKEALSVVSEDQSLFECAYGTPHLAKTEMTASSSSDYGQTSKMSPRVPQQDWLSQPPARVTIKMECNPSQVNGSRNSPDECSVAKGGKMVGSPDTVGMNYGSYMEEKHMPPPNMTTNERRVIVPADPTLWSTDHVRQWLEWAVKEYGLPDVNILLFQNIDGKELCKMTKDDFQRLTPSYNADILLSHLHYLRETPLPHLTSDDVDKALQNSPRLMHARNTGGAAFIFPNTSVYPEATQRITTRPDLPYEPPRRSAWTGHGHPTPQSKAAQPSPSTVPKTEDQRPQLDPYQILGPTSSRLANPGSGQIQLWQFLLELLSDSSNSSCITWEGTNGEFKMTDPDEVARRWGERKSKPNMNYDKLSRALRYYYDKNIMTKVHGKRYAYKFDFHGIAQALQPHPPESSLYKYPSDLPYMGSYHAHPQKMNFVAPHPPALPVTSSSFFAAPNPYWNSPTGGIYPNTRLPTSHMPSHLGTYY
In short: as §1

[4] = target: ELF1 (Homo sapiens, UniProt P32519 1-619)
In short: as §1

[5] = target: T4, EHF (Homo sapiens, UniProt Q9NZC4 1-300)
T4 sequence: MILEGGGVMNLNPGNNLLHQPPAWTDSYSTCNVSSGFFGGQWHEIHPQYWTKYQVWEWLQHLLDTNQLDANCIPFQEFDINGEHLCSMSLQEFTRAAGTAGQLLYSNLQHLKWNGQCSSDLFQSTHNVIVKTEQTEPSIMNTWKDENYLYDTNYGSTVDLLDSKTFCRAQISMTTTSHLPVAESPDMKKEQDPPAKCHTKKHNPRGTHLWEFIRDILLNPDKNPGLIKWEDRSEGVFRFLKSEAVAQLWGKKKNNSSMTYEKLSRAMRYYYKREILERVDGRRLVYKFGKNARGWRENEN
In short: as §1

[6] = target: SPIB (Homo sapiens, UniProt Q01892 1-262)
In short: as §1

[7] = target: T5, FEV (Homo sapiens, UniProt Q99581 1-238)
T5 sequence: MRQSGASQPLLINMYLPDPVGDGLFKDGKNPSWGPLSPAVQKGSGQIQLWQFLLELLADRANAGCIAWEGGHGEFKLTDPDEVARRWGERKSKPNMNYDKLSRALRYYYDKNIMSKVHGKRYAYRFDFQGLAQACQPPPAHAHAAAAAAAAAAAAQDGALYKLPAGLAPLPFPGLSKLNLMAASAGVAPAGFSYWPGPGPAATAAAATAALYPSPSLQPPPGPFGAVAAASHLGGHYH
In short: as §1

[8] = target: ETV5 (Homo sapiens, UniProt P41161 1-510)
In short: as §1

[9] = target: ELF4 (Homo sapiens, UniProt Q99607 1-663)
In short: as §1

[10] = target: T6, ELK4 (Homo sapiens, UniProt P28324-2 1-405)
T6 sequence: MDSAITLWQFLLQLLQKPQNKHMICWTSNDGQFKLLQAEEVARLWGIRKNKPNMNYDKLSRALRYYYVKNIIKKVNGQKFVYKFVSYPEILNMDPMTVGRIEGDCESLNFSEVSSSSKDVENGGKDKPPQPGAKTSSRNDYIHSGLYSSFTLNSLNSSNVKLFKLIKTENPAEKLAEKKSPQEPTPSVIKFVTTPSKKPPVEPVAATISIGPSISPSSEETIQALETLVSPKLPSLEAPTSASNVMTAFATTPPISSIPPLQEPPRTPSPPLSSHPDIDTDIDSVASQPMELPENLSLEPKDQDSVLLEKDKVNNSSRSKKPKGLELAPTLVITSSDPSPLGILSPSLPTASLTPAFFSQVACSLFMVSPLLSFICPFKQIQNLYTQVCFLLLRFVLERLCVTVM
In short: as §1

[11] = target: T7, ETV2 (Homo sapiens, UniProt O00321 1-342)
T7 sequence: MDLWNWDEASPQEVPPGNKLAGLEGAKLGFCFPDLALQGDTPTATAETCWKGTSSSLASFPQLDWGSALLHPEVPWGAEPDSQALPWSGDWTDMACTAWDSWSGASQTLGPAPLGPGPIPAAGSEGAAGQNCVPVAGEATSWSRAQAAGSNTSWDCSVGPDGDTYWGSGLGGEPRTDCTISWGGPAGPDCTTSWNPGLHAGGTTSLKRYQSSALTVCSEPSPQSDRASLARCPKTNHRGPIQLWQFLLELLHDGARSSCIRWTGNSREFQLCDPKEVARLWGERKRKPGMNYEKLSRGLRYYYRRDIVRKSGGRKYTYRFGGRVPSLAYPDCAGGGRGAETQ
In short: as §1

[12] = target: ETV1 (Homo sapiens, UniProt P50549 1-477)
In short: as §1

[13] = target: T8, ERF (Homo sapiens, UniProt P50548 1-548)
T8 sequence: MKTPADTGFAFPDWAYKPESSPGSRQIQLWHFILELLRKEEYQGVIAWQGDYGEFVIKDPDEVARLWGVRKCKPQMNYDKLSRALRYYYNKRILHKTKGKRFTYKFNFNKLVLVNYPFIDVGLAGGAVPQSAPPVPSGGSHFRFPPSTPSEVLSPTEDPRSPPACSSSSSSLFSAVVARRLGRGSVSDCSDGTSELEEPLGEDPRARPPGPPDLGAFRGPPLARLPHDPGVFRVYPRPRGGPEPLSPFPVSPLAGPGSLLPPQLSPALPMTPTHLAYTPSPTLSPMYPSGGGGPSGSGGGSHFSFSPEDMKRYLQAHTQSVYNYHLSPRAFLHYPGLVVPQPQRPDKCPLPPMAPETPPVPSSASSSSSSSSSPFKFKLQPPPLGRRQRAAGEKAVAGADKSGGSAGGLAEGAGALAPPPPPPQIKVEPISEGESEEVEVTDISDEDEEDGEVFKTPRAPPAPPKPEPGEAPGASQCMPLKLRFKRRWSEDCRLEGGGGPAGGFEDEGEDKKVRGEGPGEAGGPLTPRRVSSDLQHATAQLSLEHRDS
In short: as §1

[14] = target: T9, ETV3L (Homo sapiens, UniProt Q6ZN32 1-361)
T9 sequence: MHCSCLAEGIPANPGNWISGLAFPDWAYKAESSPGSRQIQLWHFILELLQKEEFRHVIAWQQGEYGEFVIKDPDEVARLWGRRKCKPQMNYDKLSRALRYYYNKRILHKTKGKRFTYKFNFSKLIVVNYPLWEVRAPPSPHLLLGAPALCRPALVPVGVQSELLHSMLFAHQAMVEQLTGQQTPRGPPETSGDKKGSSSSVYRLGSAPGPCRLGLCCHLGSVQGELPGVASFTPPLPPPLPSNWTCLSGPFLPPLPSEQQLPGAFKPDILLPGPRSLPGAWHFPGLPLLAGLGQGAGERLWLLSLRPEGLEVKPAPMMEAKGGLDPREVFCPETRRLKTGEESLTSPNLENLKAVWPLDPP
In short: as §1

[15] = target: T10, ETS2 (Homo sapiens, UniProt P15036 1-469)
T10 sequence: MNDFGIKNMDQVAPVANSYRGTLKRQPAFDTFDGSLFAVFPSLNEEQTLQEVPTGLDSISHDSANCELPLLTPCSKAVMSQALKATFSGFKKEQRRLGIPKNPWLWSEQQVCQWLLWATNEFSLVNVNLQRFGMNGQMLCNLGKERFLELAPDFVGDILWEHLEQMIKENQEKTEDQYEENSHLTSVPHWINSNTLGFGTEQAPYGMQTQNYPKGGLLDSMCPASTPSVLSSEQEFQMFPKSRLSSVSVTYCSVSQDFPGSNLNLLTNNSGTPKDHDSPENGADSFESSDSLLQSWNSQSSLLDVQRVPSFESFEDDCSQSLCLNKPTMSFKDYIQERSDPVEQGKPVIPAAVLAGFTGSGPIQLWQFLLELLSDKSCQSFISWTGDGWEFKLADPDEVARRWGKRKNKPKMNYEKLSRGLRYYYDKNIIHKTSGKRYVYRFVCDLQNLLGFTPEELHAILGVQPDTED
In short: as §1

[16] = target: T11, SPDEF (Homo sapiens, UniProt O95238 1-335)
T11 sequence: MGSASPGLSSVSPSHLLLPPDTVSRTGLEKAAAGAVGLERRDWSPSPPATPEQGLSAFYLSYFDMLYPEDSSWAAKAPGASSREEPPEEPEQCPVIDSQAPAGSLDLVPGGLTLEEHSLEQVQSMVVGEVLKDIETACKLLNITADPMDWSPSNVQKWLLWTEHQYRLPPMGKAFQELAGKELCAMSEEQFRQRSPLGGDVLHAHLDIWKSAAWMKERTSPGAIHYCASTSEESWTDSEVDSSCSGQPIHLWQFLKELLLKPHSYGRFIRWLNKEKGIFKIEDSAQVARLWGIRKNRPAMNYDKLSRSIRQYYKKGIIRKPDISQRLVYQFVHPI
In short: as §1

[17] = target: T12, ETV7 (Homo sapiens, UniProt Q9Y603 1-341)
T12 sequence: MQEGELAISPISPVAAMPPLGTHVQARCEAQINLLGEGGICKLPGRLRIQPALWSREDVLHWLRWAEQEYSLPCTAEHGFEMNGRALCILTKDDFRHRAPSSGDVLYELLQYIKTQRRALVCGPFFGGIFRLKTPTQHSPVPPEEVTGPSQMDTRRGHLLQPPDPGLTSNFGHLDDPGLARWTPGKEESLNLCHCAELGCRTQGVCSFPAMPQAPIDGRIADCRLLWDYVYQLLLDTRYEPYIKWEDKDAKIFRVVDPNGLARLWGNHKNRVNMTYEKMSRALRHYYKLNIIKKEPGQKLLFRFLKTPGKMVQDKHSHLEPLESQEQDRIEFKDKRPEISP
In short: as §1

[18] = target: T13, ETV3 (Homo sapiens, UniProt P41162-2 1-143)
T13 sequence: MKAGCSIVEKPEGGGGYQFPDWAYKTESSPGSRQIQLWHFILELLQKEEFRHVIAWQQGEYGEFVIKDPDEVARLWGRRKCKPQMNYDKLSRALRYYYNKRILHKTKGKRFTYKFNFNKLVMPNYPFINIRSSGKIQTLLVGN
In short: as §1

Sequence of ELF4 (Q99607 whole entry): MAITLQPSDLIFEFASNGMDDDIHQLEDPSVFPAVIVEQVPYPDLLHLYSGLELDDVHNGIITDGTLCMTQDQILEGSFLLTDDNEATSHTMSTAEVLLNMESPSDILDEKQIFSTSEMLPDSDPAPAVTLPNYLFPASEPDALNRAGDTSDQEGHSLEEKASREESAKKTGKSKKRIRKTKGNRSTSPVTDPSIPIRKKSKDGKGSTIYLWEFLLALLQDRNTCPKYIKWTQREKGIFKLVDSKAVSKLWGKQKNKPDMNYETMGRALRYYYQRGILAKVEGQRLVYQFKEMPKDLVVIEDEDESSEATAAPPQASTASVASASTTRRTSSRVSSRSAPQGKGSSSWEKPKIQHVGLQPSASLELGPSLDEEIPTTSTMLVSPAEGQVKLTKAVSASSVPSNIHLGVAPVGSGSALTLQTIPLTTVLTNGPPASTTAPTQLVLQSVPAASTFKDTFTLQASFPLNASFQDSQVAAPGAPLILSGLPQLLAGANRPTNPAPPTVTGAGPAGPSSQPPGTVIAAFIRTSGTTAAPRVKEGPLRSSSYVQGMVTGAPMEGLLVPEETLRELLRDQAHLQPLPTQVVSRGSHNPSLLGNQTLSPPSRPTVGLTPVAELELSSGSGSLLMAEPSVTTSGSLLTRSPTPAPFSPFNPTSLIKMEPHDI
Sequence of ETV1 (P50549 whole entry): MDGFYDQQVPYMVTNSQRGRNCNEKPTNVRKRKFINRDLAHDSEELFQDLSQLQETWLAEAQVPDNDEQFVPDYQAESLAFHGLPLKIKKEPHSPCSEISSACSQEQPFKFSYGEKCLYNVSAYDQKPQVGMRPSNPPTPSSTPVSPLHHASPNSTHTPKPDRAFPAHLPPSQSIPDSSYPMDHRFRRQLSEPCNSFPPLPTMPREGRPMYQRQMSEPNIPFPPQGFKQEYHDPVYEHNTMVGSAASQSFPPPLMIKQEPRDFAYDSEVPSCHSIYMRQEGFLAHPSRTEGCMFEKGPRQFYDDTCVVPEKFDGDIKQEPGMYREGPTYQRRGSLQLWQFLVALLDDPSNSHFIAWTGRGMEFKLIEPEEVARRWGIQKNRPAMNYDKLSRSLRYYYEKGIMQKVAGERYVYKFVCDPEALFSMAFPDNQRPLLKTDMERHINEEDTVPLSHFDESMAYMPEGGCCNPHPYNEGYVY
Sequence of SPIB (Q01892 whole entry): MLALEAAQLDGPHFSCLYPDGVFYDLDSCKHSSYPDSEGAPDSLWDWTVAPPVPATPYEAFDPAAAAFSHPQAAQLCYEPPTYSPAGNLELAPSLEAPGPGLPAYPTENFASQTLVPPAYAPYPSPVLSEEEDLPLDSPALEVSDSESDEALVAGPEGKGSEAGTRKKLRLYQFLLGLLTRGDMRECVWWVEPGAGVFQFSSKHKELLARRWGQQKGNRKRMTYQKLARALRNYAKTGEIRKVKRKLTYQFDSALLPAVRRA
Sequence of ELF1 (P32519 whole entry): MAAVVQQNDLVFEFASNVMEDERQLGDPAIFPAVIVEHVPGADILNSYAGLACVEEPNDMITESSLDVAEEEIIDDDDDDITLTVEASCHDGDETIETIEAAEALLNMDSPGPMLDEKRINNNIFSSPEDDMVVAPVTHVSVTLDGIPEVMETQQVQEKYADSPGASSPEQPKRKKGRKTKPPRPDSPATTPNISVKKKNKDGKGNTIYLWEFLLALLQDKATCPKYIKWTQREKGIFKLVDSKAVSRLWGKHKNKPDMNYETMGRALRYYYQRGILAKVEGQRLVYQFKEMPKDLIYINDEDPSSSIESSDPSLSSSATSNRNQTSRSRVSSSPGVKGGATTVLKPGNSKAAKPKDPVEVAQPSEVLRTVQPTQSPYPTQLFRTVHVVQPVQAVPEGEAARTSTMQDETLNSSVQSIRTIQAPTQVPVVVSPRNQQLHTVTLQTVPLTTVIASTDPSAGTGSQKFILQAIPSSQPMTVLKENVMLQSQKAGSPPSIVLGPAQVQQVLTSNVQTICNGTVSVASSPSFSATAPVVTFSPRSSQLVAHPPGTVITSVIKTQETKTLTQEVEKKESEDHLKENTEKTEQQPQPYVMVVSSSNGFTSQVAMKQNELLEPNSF
Sequence of ETV5 (P41161 whole entry): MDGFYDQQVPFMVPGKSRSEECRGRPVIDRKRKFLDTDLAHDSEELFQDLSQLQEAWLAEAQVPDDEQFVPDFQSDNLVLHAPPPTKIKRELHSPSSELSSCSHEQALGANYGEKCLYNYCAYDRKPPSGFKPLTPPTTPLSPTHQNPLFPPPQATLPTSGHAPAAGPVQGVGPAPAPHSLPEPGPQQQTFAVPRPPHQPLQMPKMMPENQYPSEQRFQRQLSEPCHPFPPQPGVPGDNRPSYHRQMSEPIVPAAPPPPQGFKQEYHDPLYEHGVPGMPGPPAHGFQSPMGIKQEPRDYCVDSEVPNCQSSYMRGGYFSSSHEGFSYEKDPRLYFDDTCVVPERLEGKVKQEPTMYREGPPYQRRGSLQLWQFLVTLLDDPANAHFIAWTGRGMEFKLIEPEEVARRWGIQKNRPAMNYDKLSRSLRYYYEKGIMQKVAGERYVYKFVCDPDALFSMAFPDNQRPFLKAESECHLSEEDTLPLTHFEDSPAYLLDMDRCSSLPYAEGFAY

For TGCAGC, the binding signal [1] was 1.07 fold enrichment (6-mer frequency, TF over GST control), the binding signal [2] was 1.16 fold enrichment (6-mer frequency, TF over GST control) and the binding signal [3] was 1.06 fold enrichment (6-mer frequency, TF over GST control). For the same sequence, the binding signal [4] was 1.09 fold enrichment (6-mer frequency, TF over GST control), the binding signal [5] was 1.09 fold enrichment (6-mer frequency, TF over GST control) and the binding signal [6] was 1.17 fold enrichment (6-mer frequency, TF over GST control). For the same sequence, the binding signal [7] was 1.08 fold enrichment (6-mer frequency, TF over GST control), the binding signal [8] was 1.03 fold enrichment (6-mer frequency, TF over GST control) and the binding signal [9] was 1.1 fold enrichment (6-mer frequency, TF over GST control). The binding signal [10] was 1.15 fold enrichment (6-mer frequency, TF over GST control), the binding signal [11] was 1.12 fold enrichment (6-mer frequency, TF over GST control) and the binding signal [12] was 1.02 fold enrichment (6-mer frequency, TF over GST control). The binding signal [13] was 1.13 fold enrichment (6-mer frequency, TF over GST control), the binding signal [14] was 1.07 fold enrichment (6-mer frequency, TF over GST control) and the binding signal [15] was 1.1 fold enrichment (6-mer frequency, TF over GST control). For the same sequence, the binding signal [16] was 1.15 fold enrichment (6-mer frequency, TF over GST control), the binding signal [17] was 1.04 fold enrichment (6-mer frequency, TF over GST control) and the binding signal [18] was 1.05 fold enrichment (6-mer frequency, TF over GST control).
